Measured values taken from ChEMBL document CHEMBL4888484, “Replenishing the malaria drug discovery pipeline: Screening and hit evaluation of the MMV Hit Generation Library 1 (HGL1) against asexual blood stage Plasmodium falciparum ,using a nano luciferase reporter read-out” (2022).
The whole screen tested about 4,800 compounds, of which about 410 (8.5%) showed an effect of 50% or more. The sample as a whole holds a higher share of strong results than the screen did.

test system: Plasmodium falciparum; test: Confirmatory screen in NF54 pLDH assay, in single point, at 2uM, 72h; format: functional, Erythrocyte; conditions: timepoint 72 hour

| Compound | % Inhibition |
| --- | --- |
| O=C(C[C@H]1CCN(C(=O)Nc2ccc3c(c2)OCCO3)C1)NCc1ccncc1 | 7% |
| CCOc1ccc(-c2cc(NC(=O)c3cc(-c4cccnc4)nc4ccccc34)on2)cc1OCC | 98% |
| O=C(NC[C@H]1CCS(=O)(=O)C1)c1ccc2[nH]c3c(c2c1)CCCC3 | -6% |
| CCCOc1ccc(CNC(=O)CCn2ccn3nc(-c4ccc(C)c(C)c4)cc3c2=O)cc1 | 5% |
| Cc1ccccc1N1C(O)=Nc2ccccc2S1(=O)=O | -19% |
| Cc1cc(C)cc(-c2cc3nc(C)cc(N4CCC(C(=O)Nc5ccc(C)c(Cl)c5)CC4)n3n2)c1 | -12% |
| CC(C)CCn1nnnc1[C@]1(N(C)C)CCCN(C(=O)c2cccn2C)C1 | -12% |
| c1ccc(Oc2ccc(-c3csc4nc5ccccc5n34)cc2)cc1 | 5% |
| O=S(=O)(Nc1ccc2nncn2c1)c1c(F)cccc1Cl | -18% |
| COc1cc(C(=O)Nc2[nH]c(=O)ncc2F)ccc1Cl | 68% |
| O=C(c1cnc2ccccc2n1)N1CCCC1 | -1% |
| CN(Cc1nnc2n1CCC2)C(=O)Cc1cccs1 | 9% |
| Cc1ccc(S(=O)(=O)N(CC(=O)NC2CCN(C)CC2)c2cccc(Cl)c2)cc1 | 2% |
| Cc1cc(C)n(C(=O)Cn2nc(C(F)F)cc2C)n1 | 11% |
| Cc1noc(CCNC(=O)N2CCCCC[C@H]2c2ccc(C)o2)n1 | -1% |
| COc1cc(-c2nc3ccccc3s2)ccc1OCc1cccc2ccccc12 | 0% |
| O=C(CCOCC(F)(F)F)Nc1ccc2c(c1)C(=O)NC2 | -5% |
| CC(C)c1cc(=O)[nH]c(-n2nc(C3CC3)cc2NC(=O)COc2ccc3ccccc3c2)n1 | 65% |
| Cc1nn(Cc2ccccc2)c2nc(C3CC3)cc(C(=O)N3CCOCC3)c12 | 1% |
| Cc1cc(NCCc2nccn2C)ncn1 | -4% |
| CC(C)n1ccc(CN2CCC[C@H](c3cc(C(F)(F)F)[nH]n3)C2)n1 | 1% |
| Cc1cc(C)c(NC(=O)CN(C)C(=O)NCc2ccco2)c(C)c1 | -8% |
| Cc1cc(C(=O)NCc2ccncc2)no1 | -10% |
| CNc1nc(C)cc(C(=O)Nc2ccc(Cl)cc2NC(C)=O)n1 | 5% |
| Nc1c(-c2ccccc2)nsc1C(=O)NCC1CC1 | 9% |
| O=C1CN(C(=O)C2CC2c2ccccc2C(F)(F)F)CCN1 (stereo unspecified) | -4% |

| Compound | % Inhibition |
| --- | --- |
| Nc1ccccc1-c1nc(Nc2ncccn2)n[nH]1 | 7% |
| COCCCNC(=O)C1CCN(c2c(C)n(-c3ccccc3)c(=O)n(CC(C)C)c2=O)CC1 | 5% |
| Cc1cc(Br)c2c(c1)C(O)(N1CCCC(C)C1)C(=O)N2 (stereo unspecified) | 9% |
| COc1cc(N)c(NC(C)=O)cc1Cl | 7% |
| O=C(Cc1cccc2ccccc12)NC(C1CC1)C1CC1 | -12% |
| Cc1nonc1NC(=O)CCCC1CCCC1 | 8% |
| C[C@H]1C(=O)N(C)C[C@@H](CNS(=O)(=O)c2ccccc2)N1Cc1cccnc1 | 9% |
| CCn1c(=O)c(N2CCC[C@H](C(=O)NCc3ccccc3OC)C2)nc2cccnc21 | -3% |
| CNC[C@H]1CCCN1C(=O)c1ccc(-c2noc(C(F)(F)F)n2)cc1 | 12% |
| FC(F)(F)c1nnc(NCc2cncs2)s1 | -7% |
| Cc1cccc(NC(=O)N2CCCCCC2)n1 | 6% |
| Cn1cncc1CC(=O)Nc1ccnc(NC(=O)OC(C)(C)C)c1 | 100% |
| C#CCN(C(=O)NC1CCN(C(C)=O)CC1)C1CCCC1 | -12% |
| CCc1ccc(CN2C(=O)c3c(C(=O)OC)ncn3C[C@@]2(C)C(=O)NC2CCCCCC2)cc1 | 14% |
| CCOc1c(CNCCN(C)C)cc(Br)cc1OC | 3% |
| Cc1ccc(O)c(CNCC2(c3ccccc3Cl)CCOCC2)n1 | 98% |
| COc1ccc(-c2cc(C(=O)NC3CCN(C(C)C)CC3)c3ccccc3n2)cc1OC | -18% |
| CC[C@H]1C[C@@H]1CNC(=O)c1cccc(NC(=O)c2ccco2)c1 | -2% |
| O=S(=O)(Nc1cccc2cccnc12)c1cccs1 | 64% |
| N#Cc1nc2c(C#N)c(N)n(CCc3ccccc3)c2nc1C#N | 92% |
| CC(C)Cc1nsc(N2CCOC3CCN(C)CC32)n1 (stereo unspecified) | 11% |
| CCS(=O)(=O)Nc1ccc(Br)cc1Cl | -1% |
| Cc1ccc(S(=O)(=O)Cc2nc(-c3ccc(C(=O)Nc4ccc(C)cc4Cl)cc3)oc2C)cc1 | 14% |
| COc1ccc2[nH]c3c(c2c1)CCN(C(=O)c1ccc(C)c(C)c1)[C@@H]3c1ccccc1OC | 86% |
| COc1ccc(C(=O)n2[nH]c(=O)c(CCO)c2C)cc1 | 5% |
